Among the test systems are NCI-H23 lung; NCI-H226 lung; NCI-H322M lung; HOP-62 NSCLC; NCI-H460 lung; HOP-92 NSCLC; NCI-H522 lung; A549/ATCC NSCLC; 786-0 renal; COLO 205 colon.
Common to all, as to experiment: NCI-60 one-dose screen, 48 h (100 = growth as untreated, 0 = no growth, -100 = all killed)
What all share (settings): 10 µM unless noted

The structures appear in SMILES notation. The panel holds about 83,000 compounds, 20% with a hit somewhere; the sample as a whole holds those more often.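 Note: values are percent growth. 100 is the growth of untreated cells, values between 100 and 0 indicate rising inhibition; between -100 and 0 indicates cell death.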 Unmarked numbers belong to inactive results. The source made the active and inactive calls. The calls were made as follows: active = growth percent below 10; inactive = the rest.

For `Cc1cc(C)c2c(c1)N(C)c1ncnc(-n3cnc4cc(C)ccc43)c1CC2C` (stereo not given), the growth in the assay with NCI-H23 lung is 37.9%; in the assay with NCI-H226 lung, 49.9%; in the assay with NCI-H322M lung, 48.5%; with HOP-62 NSCLC, 31.8%; in the assay on NCI-H460 lung, 7.26% (active); in the assay with HOP-92 NSCLC it was 38.3%. For the same molecule, the growth in the assay with NCI-H522 lung was -0.316% (active); in the assay with A549/ATCC NSCLC it was 26.2%; in the assay with 786-0 renal, 22.8%; in the assay with COLO 205 colon, 0.292% (active).

Consider `Cc1ccc2c(n1)C(=O)C(Br)=C(C1CCCC1)C2=O`, for which the growth in the assay on NCI-H23 lung is 92.4%; in the assay with NCI-H226 lung, 94.3%; in the assay with NCI-H322M lung, 100%; with HOP-62 NSCLC, 84%; in the assay on NCI-H460 lung it was 110%; in the assay with HOP-92 NSCLC it was 98.4%. For the same molecule, the growth in the assay on NCI-H522 lung was 83.6%; in the assay with A549/ATCC NSCLC, 94.4%; in the assay on 786-0 renal, 101%; with COLO 205 colon, 52%.

Consider `N#Cc1ccc(O)c(C2=NCC(c3cccc(Oc4ccccc4)c3)O2)c1` (stereo not given), for which the growth in the assay on NCI-H23 lung was 41.1%; in the assay on NCI-H226 lung, 45.2%; in the assay on NCI-H322M lung, 41.7%; with HOP-62 NSCLC it was 2.94% (active); with NCI-H460 lung, 4.55% (active); in the assay with HOP-92 NSCLC, 36.8%. Further, the growth with NCI-H522 lung was -11.9% (active); with A549/ATCC NSCLC it was -0.648% (active); in the assay on 786-0 renal, 26.4%; in the assay with COLO 205 colon, 14.7%.

For the molecule `O=C(/C=C/c1cccs1)Nc1ncc(Cc2ccccc2F)s1`, the growth with NCI-H23 lung was 47.5%; in the assay with NCI-H226 lung, 57.8%; with NCI-H322M lung, 37.9%; in the assay with HOP-62 NSCLC it was 22.4%; in the assay with NCI-H460 lung, 12.9%; in the assay on HOP-92 NSCLC it was 60%. Further, the growth in the assay on NCI-H522 lung was 6.23% (active); in the assay with A549/ATCC NSCLC, 29%; in the assay with 786-0 renal, 30.8%; with COLO 205 colon, 4.7% (active).

As for `O=C1/C(=C\c2ccc3nccnc3c2)SC(=S)N1CCc1ccc(O)cc1`, the growth is 98.2% in the assay with NCI-H23 lung; 96% with NCI-H226 lung; 103% with NCI-H322M lung; 108% in the assay on HOP-62 NSCLC; 102% in the assay on NCI-H460 lung; -3.77% (active) in the assay on HOP-92 NSCLC. The growth in the assay with NCI-H522 lung was 65.9%; with A549/ATCC NSCLC, 101%; with 786-0 renal, 60.6%; with COLO 205 colon, 119%.

For `COCCn1cc(-c2csc(-c3cn(C)c4ccc(Br)cc34)n2)c2cccnc21`, the growth was 76.1% in the assay on NCI-H23 lung; 86.4% in the assay on NCI-H226 lung; 74.2% with NCI-H322M lung; 70.8% in the assay on HOP-62 NSCLC; 26.8% in the assay with NCI-H460 lung; 65.3% in the assay on HOP-92 NSCLC. Moreover, the growth in the assay on NCI-H522 lung was -35.7% (active); with A549/ATCC NSCLC, 40.2%; with 786-0 renal, 19.8%; in the assay with COLO 205 colon, 46.6%.

`COc1ccc(-c2noc(C(=O)O)c2-c2cc(OC)c(OC)c(OC)c2)cc1`: the growth in the assay on NCI-H23 lung is 39.9%; in the assay on NCI-H226 lung it was 54.1%; in the assay with NCI-H322M lung, 48.9%; with HOP-62 NSCLC, 36.6%; in the assay with NCI-H460 lung it was 14.8%; in the assay on HOP-92 NSCLC, 54.9%. In addition, the growth in the assay with NCI-H522 lung was 17.3%; with A549/ATCC NSCLC, 43.4%; in the assay with 786-0 renal, 33.1%; in the assay on COLO 205 colon it was 6.75% (active).

In the case of `O=c1c2ccccc2n2cnc3ccc(Cl)c1c32`, the growth in the assay with NCI-H23 lung is 86.2%; in the assay with NCI-H226 lung, 93.9%; in the assay on NCI-H322M lung it was 90.2%; in the assay on HOP-62 NSCLC it was 93.1%; in the assay with NCI-H460 lung, 58.5%; in the assay on HOP-92 NSCLC it was 102%. Besides, the growth with NCI-H522 lung was 65.4%; in the assay on A549/ATCC NSCLC it was 67.8%; in the assay with 786-0 renal, 73.3%; in the assay with COLO 205 colon, 91.8%.

Turning to `COc1ccc(/C=N/NC(=O)c2ccc(-n3cc(-c4ccccc4)nn3)cc2)cc1OC`, the growth was 95.2% with NCI-H23 lung; 92.7% in the assay on NCI-H226 lung; 105% with NCI-H322M lung; 101% in the assay with HOP-62 NSCLC; 111% with NCI-H460 lung; 94.9% in the assay on HOP-92 NSCLC. Also, the growth in the assay with NCI-H522 lung is 99.6%; in the assay on A549/ATCC NSCLC it was 104%; with 786-0 renal it was 98.1%; in the assay with COLO 205 colon, 91.7%.

For the molecule `Cn1cc(-c2csc(-c3c[nH]c4ccc(Br)cc34)n2)c2ccnc(Cl)c21`, the growth with NCI-H23 lung is 62.1%; with NCI-H226 lung it was 59.4%; in the assay on NCI-H322M lung it was 67.1%; in the assay with HOP-62 NSCLC, 101%; in the assay on NCI-H460 lung, 9.96% (active); with HOP-92 NSCLC it was 64.2%. The growth in the assay with NCI-H522 lung was 56.3%; in the assay on A549/ATCC NSCLC, 42.4%; with 786-0 renal, 47%; in the assay with COLO 205 colon, 42.5%.

Take `O=S(=O)(c1ccccc1)n1cc2c(c1)-c1nc(Nc3ncccn3)sc1CC2`: the growth in the assay with NCI-H23 lung is 61.9%; in the assay on NCI-H226 lung, 25.9%; with NCI-H322M lung, 63.6%; with HOP-62 NSCLC, 22.1%; in the assay on NCI-H460 lung, 68.4%; with HOP-92 NSCLC it was 22%. In addition, the growth in the assay with NCI-H522 lung was 55.3%; in the assay with A549/ATCC NSCLC it was 35.2%; in the assay with 786-0 renal, 18.3%; in the assay on COLO 205 colon it was 61.9%.

For the molecule `CN(C)S(=O)(=O)c1cccc(C(=O)Nc2nc(-c3ccc(F)c(F)c3)cs2)c1`, the growth in the assay on NCI-H23 lung is 45.7%; in the assay with NCI-H226 lung it was 46.7%; in the assay with NCI-H322M lung, 106%; in the assay with HOP-62 NSCLC, 99.5%; with NCI-H460 lung, 49.4%; with HOP-92 NSCLC it was 67.1%. The growth was 25.2% in the assay with NCI-H522 lung, 60.1% in the assay with A549/ATCC NSCLC, 64.9% in the assay with 786-0 renal and 103% with COLO 205 colon.

With `COc1cc2cc(NCc3cccc(Cl)c3)nc(C)c2cc1OC`, the growth was 22.6% in the assay with NCI-H23 lung; 35.8% in the assay on NCI-H226 lung; 37.4% with NCI-H322M lung; 51.4% with HOP-62 NSCLC; 22.7% with NCI-H460 lung; 57.8% with HOP-92 NSCLC. Also, the growth with NCI-H522 lung is 18.3%; in the assay on A549/ATCC NSCLC it was 41.3%; with 786-0 renal, 39.9%; with COLO 205 colon it was 31.6%.

The values are drawn from PubChem BioAssay (NCI).
